Measured values reported in PubChem BioAssay.
Activity calls are given as the source filed them. The rule behind the calls is not given here.

target: Protein kinase 7 (PK7), Plasmodium falciparum 3D7 (PF3D7_0213400) (UniProt Q7YTF7); assay: inhibition of Plasmodium PK7 catalytic activity – biochemical, TCAMS antimalarial set, Kinase-Glo luminescence (AID 1159587); conditions: recombinant PfPK7, Kinase-Glo ATP depletion luminescence
Sequence (Q7YTF7 1-343): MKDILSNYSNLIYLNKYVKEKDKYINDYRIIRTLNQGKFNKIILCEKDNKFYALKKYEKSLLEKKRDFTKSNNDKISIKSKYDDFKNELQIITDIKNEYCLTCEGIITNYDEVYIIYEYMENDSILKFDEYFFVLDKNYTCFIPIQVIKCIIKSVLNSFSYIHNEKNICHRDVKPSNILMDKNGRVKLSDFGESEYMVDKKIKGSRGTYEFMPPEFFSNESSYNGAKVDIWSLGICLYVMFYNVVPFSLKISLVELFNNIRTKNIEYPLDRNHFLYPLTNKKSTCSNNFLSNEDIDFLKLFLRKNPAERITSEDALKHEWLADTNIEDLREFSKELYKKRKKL

outcome, inactive:
CC(C)c1ccc(NC(=O)Nc2ccc(CCNCCCc3ccccc3)cc2)cc1
CC(C)NCc1cccc(-c2cccc(NC(=O)c3cccc(Cl)c3)c2)c1
CC[C@@H]([C@@H](Cc1cc2ccccc2s1)C(=O)N[C@@H](CCCCNC(=O)OCc1ccccc1)C(=O)Nc1ccccn1)N(O)C=O
Cc1cccc2[nH]c(-c3cccc(-c4ccc(NC(=O)Nc5ccc(F)c(F)c5F)cc4)c3)nc12
C=CCNC(=O)CCCN=C(N)N
O=C(Nc1cccc(F)c1)c1ccc(C(=O)NC2CCN(CC3CCCCC3)CC2)cc1
COc1ccc(CCCc2nc(N)nc(N)c2-c2ccc(Cl)cc2)cc1
CN1CCN(CCCN(Cc2cccc(-c3ccc(CNCCc4ccccc4)cc3)c2)C(=O)c2cccs2)CC1
O=C(Nc1cccc(CN2CCN(C(=O)c3cccc(Cl)c3)CC2)c1)c1ccco1
CN1CCN(c2cccc(-c3nnc(-c4ccc(OCC(=O)NCc5ccc(C(F)(F)F)cc5)c([N+](=O)[O-])c4)o3)c2)CC1
CCn1c(-c2cc(C)on2)nc2cnc(Oc3ccc(C(=O)N4CC(=O)N(C)C4C(C)(C)C)cc3)cc21 (stereo not given)
O=C(NCCCCCCNCc1ccc(-c2ccccc2)cc1)Nc1ccc(Cl)c(Cl)c1
O=C(Nc1ccc(Oc2cccnc2)cc1)C1CCN(Cc2cc(Cl)ccc2O)CC1
CN1Cc2cc(NC(=O)/C=C/c3ccccc3Cl)ccc2C(C)(C)C1
COc1ccc2c(NN=C(C)c3ccccn3)cc(C)nc2c1
